From the supplement of paper PMC8728848
Many of the other results were omitted from the sample, so the strongest signals are more common in it than they were.

Legend:
Test in all cases: glycan array binding signal (z-score within array); higher = stronger binding
Conditions in all cases: glycan notation: IUPAC condensed, linker removed
Fuc(a1-2)Gal(b1-3)GalNAc = molecular target: Fuc(a1-2)Gal(b1-3)GalNAc
Outline: (§1)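 Columns mapping to the same glycan were averaged after glycan names were converted to IUPAC-condensed notation. The data come from 3228 arrays in the Consortium for Functional Glycomics database, limited to those with an available protein sequence. Binding is reported as a within-array Z-score averaged across arrays of one protein sequence and across linkers.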

[1] = molecular target: Fuc(a1-2)Gal(b1-3)GalNAc(b1-3)Gal
Outline: as §1

[2] = molecular target: Fuc(a1-2)Gal(b1-3)GalNAc(b1-3)Gal(a1-4)Gal(b1-4)Glc
Outline: as §1

Fuc(a1-2)Gal(b1-3)GlcNAc = molecular target: Fuc(a1-2)Gal(b1-3)GlcNAc
Outline: as §1

[3] = molecular target: Fuc(a1-2)[GalNAc(a1-3)]Gal(b1-4)[Fuc(a1-3)]GlcNAc
Outline: as §1

Gal(a1-3)Gal(b1-3)GlcNAc = molecular target: Gal(a1-3)Gal(b1-3)GlcNAc
Outline: as §1

[4] = molecular target: Gal(b1-3)GalNAc(b1-3)Gal(a1-4)Gal(b1-4)Glc
Outline: as §1

[5] = molecular target: Gal(b1-3)[Fuc(a1-4)]GlcNAc
Outline: as §1

[6] = molecular target: Gal(b1-3)[Fuc(a1-4)]GlcNAc(b1-3)Gal(b1-4)GlcNAc
Outline: as §1

[7] = molecular target: Gal(b1-4)GlcNAc(b1-3)GalNAc
Outline: as §1

[8] = molecular target: Gal3S(b1-3)[Fuc(a1-4)]GlcNAc
Outline: as §1

GalNAc(a1-3)Gal = molecular target: GalNAc(a1-3)Gal
Outline: as §1

[9] = molecular target: GlcNAc(b1-3)[GlcNAc(b1-6)]GalNAc
Outline: as §1

GlcNAc(b1-4)GlcNAc = molecular target: GlcNAc(b1-4)GlcNAc
Outline: as §1

[10] = molecular target: GlcNAc(b1-6)Gal(b1-4)GlcNAc
Outline: as §1

[11] = molecular target: Man(a1-2)Man(a1-2)Man(a1-6)[Man(a1-3)]Man
Outline: as §1

[12] = molecular target: Man(a1-2)Man(a1-3)[Man(a1-2)Man(a1-6)]Man
Outline: as §1

[13] = molecular target: Man(a1-2)Man(a1-6)[Man(a1-3)]Man(a1-6)[Man(a1-2)Man(a1-2)Man(a1-3)]Man
Outline: as §1

[14] = molecular target: Neu5Ac(a2-3)Gal(b1-3)GalNAc(b1-4)[Neu5Ac(a2-3)]Gal(b1-4)Glc
Outline: as §1

[15] = molecular target: Neu5Ac(a2-3)Gal(b1-4)GlcNAc(b1-3)Gal(b1-3)GlcNAc
Outline: as §1

[16] = molecular target: Neu5Ac(a2-3)Gal6S(b1-4)[Fuc(a1-3)]GlcNAc
Outline: as §1

[17] = molecular target: Neu5Ac(a2-6)Gal(b1-4)GlcNAc(b1-2)Man(a1-3)[GlcNAc(b1-2)Man(b1-4)GlcNAc(b1-2)Man(a1-6)]Man(b1-4)GlcNAc(b1-4)GlcNAc
Outline: as §1

Neu5Ac(a2-6)GalNAc = molecular target: Neu5Ac(a2-6)GalNAc
Outline: as §1

[18] = molecular target: Neu5Ac(a2-8)Neu5Ac(a2-8)Neu5Ac(a2-8)Neu5Ac(a2-3)[GalNAc(b1-4)]Gal(b1-4)Glc
Outline: as §1

Neu5Ac(b2-6)GalNAc = molecular target: Neu5Ac(b2-6)GalNAc
Outline: as §1

Fuc(a1-2)Gal(b1-4)Glc = molecular target: Fuc(a1-2)Gal(b1-4)Glc
Outline: as §1

[19] = molecular target: Fuc(a1-2)[Gal(a1-3)]Gal(b1-3)GlcNAc
Outline: as §1

[20] = molecular target: Fuc(a1-2)[Gal(a1-4)]Gal(b1-4)GlcNAc
Outline: as §1

[21] = molecular target: Fuc(a1-3)[Gal(b1-4)]GlcNAc(b1-4)Gal(b1-4)[Fuc(a1-3)]GlcNAc(b1-4)Gal(b1-4)[Fuc(a1-3)]GlcNAc
Outline: as §1

[22] = molecular target: Fuc(a1-3)[Gal3S(b1-4)]Glc6S
Outline: as §1

Gal(a1-4)Gal(b1-4)Glc = molecular target: Gal(a1-4)Gal(b1-4)Glc
Outline: as §1

Gal(b1-2)Gal = molecular target: Gal(b1-2)Gal
Outline: as §1

[23] = molecular target: Gal(b1-3)GlcNAc(b1-3)Gal(b1-4)Glc
Outline: as §1

[24] = molecular target: Gal(b1-3)[Fuc(a1-4)]GlcNAc(b1-3)Gal(b1-4)[Fuc(a1-3)]GlcNAc
Outline: as §1

GalNAc(b1-3)Gal = molecular target: GalNAc(b1-3)Gal
Outline: as §1

[25] = molecular target: GlcNAc(b1-2)Man(a1-3)[GlcNAc(b1-2)Man(a1-6)]Man(b1-4)GlcNAc(b1-4)GlcNAc
Outline: as §1

GlcNAc(b1-3)Man = molecular target: GlcNAc(b1-3)Man
Outline: as §1

GlcNAc(b1-6)GalNAc = molecular target: GlcNAc(b1-6)GalNAc
Outline: as §1

Kdn(a2-3)Gal(b1-4)GlcNAc = molecular target: Kdn(a2-3)Gal(b1-4)GlcNAc
Outline: as §1

[26] = molecular target: Neu5Ac(a2-3)Gal(b1-3)GalNAc(b1-3)Gal(a1-4)Gal(b1-4)Glc
Outline: as §1

[27] = molecular target: Neu5Ac(a2-3)Gal(b1-3)GalNAc6S
Outline: as §1

[28] = molecular target: Neu5Ac(a2-3)Gal(b1-4)GlcNAc(b1-6)[Neu5Ac(a2-3)Gal(b1-3)]GalNAc
Outline: as §1

[29] = molecular target: Neu5Ac(a2-6)Gal(b1-4)GlcNAc(b1-2)Man(a1-3)[GlcNAc(b1-2)Man(a1-6)]Man(b1-4)GlcNAc(b1-4)GlcNAc
Outline: as §1

[30] = molecular target: Neu5Ac(a2-6)Gal(b1-4)GlcNAc(b1-2)Man(a1-6)[GlcNAc(b1-2)Man(a1-3)]Man(b1-4)GlcNAc(b1-4)GlcNAc
Outline: as §1

[31] = molecular target: Neu5Ac(a2-6)GalNAc(b1-4)GlcNAc
Outline: as §1

[32] = molecular target: Fuc(a1-2)Gal6S(b1-4)Glc6S
Outline: as §1

[33] = molecular target: Fuc(a1-3)[Gal3S(b1-4)]Glc
Outline: as §1

[34] = molecular target: Fuc(a1-3)[Gal3S(b1-4)]GlcNAc6S
Outline: as §1

Gal(b1-3)Gal = molecular target: Gal(b1-3)Gal
Outline: as §1

Gal(b1-3)GalNAc = molecular target: Gal(b1-3)GalNAc
Outline: as §1

[35] = molecular target: Gal(b1-3)GalNAc(b1-3)Gal(b1-4)Glc
Outline: as §1

Gal3S(b1-4)Glc6S = molecular target: Gal3S(b1-4)Glc6S
Outline: as §1

Gal3S(b1-4)GlcNAc6S = molecular target: Gal3S(b1-4)GlcNAc6S
Outline: as §1

Gal3S6S(b1-4)GlcNAc6S = molecular target: Gal3S6S(b1-4)GlcNAc6S
Outline: as §1

Gal4S6S(b1-4)GlcNAc = molecular target: Gal4S6S(b1-4)GlcNAc
Outline: as §1

Gal6S(b1-4)Glc6S = molecular target: Gal6S(b1-4)Glc6S
Outline: as §1

Glc(a1-4)Glc = molecular target: Glc(a1-4)Glc
Outline: as §1

Glc(a1-6)Glc(a1-6)Glc = molecular target: Glc(a1-6)Glc(a1-6)Glc
Outline: as §1

[36] = molecular target: GlcNAc(a1-6)Gal(b1-4)GlcNAc
Outline: as §1

[37] = molecular target: Neu5Ac(a2-3)Gal(b1-3)[Neu5Ac(a2-3)Gal(b1-4)]GlcNAc
Outline: as §1

[38] = molecular target: Neu5Ac(a2-3)Gal(b1-3)[Neu5Ac(a2-6)]GalNAc
Outline: as §1

[39] = molecular target: Neu5Ac(a2-3)[GalNAc(b1-4)]Gal(b1-4)GlcNAc
Outline: as §1

[40] = molecular target: Neu5Ac(a2-6)Gal(b1-4)GlcNAc(b1-3)Gal(b1-4)[Fuc(a1-3)]GlcNAc(b1-3)Gal(b1-4)[Fuc(a1-3)]GlcNAc
Outline: as §1

[41] = molecular target: Neu5Ac(a2-8)Neu5Ac(a2-3)[GalNAc(b1-4)]Gal(b1-4)Glc
Outline: as §1

B1: Glycodelin A (Homo sapiens), P09466 (protein)
chain: MLCLLLTLGVALVCGVPAMDIPQTKQDLELPKLAGTWHSMAMATNNISLMATLKAPLRVHITSLLPTPEDNLEIVLHRWENNSCVEKKVLGEKTENPKKFKINYTVANEATLLDTDYDNFLFLCLQDTTTPIQSMMCQYLARVLVEDDEIMQGFIRAFRPLPRHLWYLLDLKQMEEPCRF
glycan array binding signal (z-score) (Fuc(a1-2)Gal(b1-3)GalNAc): -0.421 | glycan array binding signal (z-score) [1]: -0.414 | glycan array binding signal (z-score) [2]: -0.485 | glycan array binding signal (z-score) (Fuc(a1-2)Gal(b1-3)GlcNAc): -0.318 | glycan array binding signal (z-score) [3]: -0.439 | glycan array binding signal (z-score) (Gal(a1-3)Gal(b1-3)GlcNAc): 4.32 | glycan array binding signal (z-score) [4]: -0.473 | glycan array binding signal (z-score) [5]: 0.183 | glycan array binding signal (z-score) [6]: 1.52 | glycan array binding signal (z-score) [7]: -0.373 | glycan array binding signal (z-score) [8]: 3.69 | glycan array binding signal (z-score) (GalNAc(a1-3)Gal): -0.099 | glycan array binding signal (z-score) [9]: -0.397 | glycan array binding signal (z-score) (GlcNAc(b1-4)GlcNAc): -0.002 | glycan array binding signal (z-score) [10]: -0.5 | glycan array binding signal (z-score) [11]: -0.508 | glycan array binding signal (z-score) [12]: -0.43 | glycan array binding signal (z-score) [13]: -0.427 | glycan array binding signal (z-score) [14]: -0.406 | glycan array binding signal (z-score) [15]: -0.449 | glycan array binding signal (z-score) [16]: -0.448 | glycan array binding signal (z-score) [17]: 2.02 | glycan array binding signal (z-score) (Neu5Ac(a2-6)GalNAc): 4.31 | glycan array binding signal (z-score) [18]: 4.64 | glycan array binding signal (z-score) (Neu5Ac(b2-6)GalNAc): 3.68

B2: LSECtin (Homo sapiens), Q6UXB4 (protein)
chain: MEQESALRELRERVTQGLAEAGRGREDVRTELFRALEAVRLQNNSCEPCPTSWLSFEGSCYFFSVPKTTWAAAQDHCADASAHLVIVGGLDEQGFLTRNTRGRGYWLGLRAVRHLGKVQGYQWVDGVSLSFSHWNQGEPNDAWGRENCVMMLHTGLWNDAPCDSEKDGWICEKKAQLLTPPSALEPRPLQHVVSWGLLTSLAPGADCQRVFSSSSTAAESQKHLAQHSPVQPSAWALGPPCRPHPNSTHADPT
glycan array binding signal (z-score) (Fuc(a1-2)Gal(b1-3)GalNAc): -0.303 | glycan array binding signal (z-score) (Fuc(a1-2)Gal(b1-4)Glc): 3.15 | glycan array binding signal (z-score) [19]: -0.278 | glycan array binding signal (z-score) [20]: 2.9 | glycan array binding signal (z-score) [21]: -0.279 | glycan array binding signal (z-score) [22]: 0.092 | glycan array binding signal (z-score) (Gal(a1-4)Gal(b1-4)Glc): -0.309 | glycan array binding signal (z-score) (Gal(b1-2)Gal): -0.302 | glycan array binding signal (z-score) [23]: -0.295 | glycan array binding signal (z-score) [24]: -0.241 | glycan array binding signal (z-score) (GalNAc(b1-3)Gal): -0.287 | glycan array binding signal (z-score) [25]: 5.09 | glycan array binding signal (z-score) (GlcNAc(b1-3)Man): 0.057 | glycan array binding signal (z-score) (GlcNAc(b1-6)GalNAc): -0.174 | glycan array binding signal (z-score) (Kdn(a2-3)Gal(b1-4)GlcNAc): -0.308 | glycan array binding signal (z-score) [12]: 0.406 | glycan array binding signal (z-score) [26]: -0.275 | glycan array binding signal (z-score) [27]: -0.307 | glycan array binding signal (z-score) [28]: -0.297 | glycan array binding signal (z-score) [29]: 5.63 | glycan array binding signal (z-score) [30]: 5.21 | glycan array binding signal (z-score) [31]: -0.301

B3: NKp30 (Homo sapiens), O14931 (protein)
chain: LWVSQPPEIRTLEGSSAFLPCSFNASQGRLAIGSVTWFRDEVVPGKEVRNGTPEFRGRLAPLASSRFLHDHQAELHIRDVRGHDASIYVCRVEVLGLGVGTGNGTRLVVEKEHPQLG
glycan array binding signal (z-score) (Fuc(a1-2)Gal(b1-3)GalNAc): -0.862 | glycan array binding signal (z-score) [32]: 2.23 | glycan array binding signal (z-score) [33]: 0.441 | glycan array binding signal (z-score) [22]: 0.61 | glycan array binding signal (z-score) [34]: 0.561 | glycan array binding signal (z-score) (Gal(b1-3)Gal): -0.378 | glycan array binding signal (z-score) (Gal(b1-3)GalNAc): -0.24 | glycan array binding signal (z-score) [35]: -0.43 | glycan array binding signal (z-score) (Gal3S(b1-4)Glc6S): 2.3 | glycan array binding signal (z-score) (Gal3S(b1-4)GlcNAc6S): 2.56 | glycan array binding signal (z-score) (Gal3S6S(b1-4)GlcNAc6S): 2.38 | glycan array binding signal (z-score) (Gal4S6S(b1-4)GlcNAc): 2.56 | glycan array binding signal (z-score) (Gal6S(b1-4)Glc6S): 2.44 | glycan array binding signal (z-score) (Glc(a1-4)Glc): -0.398 | glycan array binding signal (z-score) (Glc(a1-6)Glc(a1-6)Glc): -0.195 | glycan array binding signal (z-score) [36]: -0.667 | glycan array binding signal (z-score) [37]: 0.776 | glycan array binding signal (z-score) [38]: -0.06 | glycan array binding signal (z-score) [39]: -0.354 | glycan array binding signal (z-score) [40]: -0.472 | glycan array binding signal (z-score) [41]: -0.18
